Experimental data taken from PubChem BioAssay AID1159580 (chemical genetic matrix, 2015).
Values joined by “and” are separate entries in the source; they are usually repeats but may differ in a detail not shown here. Equal values may be shown once. Screen size: about 5,500 compounds; about 2,000 (36%) were called active. Not shown: some 18% with an inconclusive outcome. Cut-off read from the data, not from the text of the source: active = normalized growth mostly below about 0.91 (no sharp cut-off); inconclusive = no clear call, values can overlap the other calls; inactive = mostly above about 0.92. This is one part of the list.

Test: chemical genetic growth profiling, strain panel (AID 1159580);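 note: tested at 20 µM; growth read once vehicle control cultures reached saturation at 30 °C; 1 = growth at the plate median or of vehicle wells; lower values mean less growth of the strain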
Conditions: S. cerevisiae deletion strains, growth OD

Measured: normalized growth

CC1(C)C2CC[C@]3(C)C(C(=O)C=C4[C@H]5C[C@@](C)(C(=O)O)CC[C@]5(C)CC[C@]43C)[C@@]2(C)CC[C@@H]1O (stereo partly specified)
active: locus YAL026C, strain drs2, hits give low values 0.881 | locus YBR009C, strain hhf1, hits give low values 0.861 | locus YDR137W, strain rgp1, hits give low values 0.743 | locus YDR392W, strain spt3, hits give low values 0.493 | locus YGL240W, strain doc1, hits give low values 0.879 | locus YGL253W, strain hxk2, hits give low values 0.754 | locus YHR142W, strain chs7, hits give low values 0.78 | locus YJL095W, strain BCK1 (second series), hits give low values 0.83 | locus YJL164C, strain tpk1, hits give low values 0.865 | locus YJL166W, strain qcr8, hits give low values 0.845
inactive: locus YAL013W, strain DEP1, hits give low values 1.04 | locus YAL021C, strain ccr4, hits give low values 1.02 | locus YAL030W, strain snc1, hits give low values 1 | locus YBL061C, strain skt5, hits give low values 0.972 | locus YBR021W, strain FUR4, hits give low values 1 | locus YBR023C, strain chs3, hits give low values 0.941 | locus YBR171W, strain sec66, hits give low values 1.02 | locus YBR229C, strain ROT2, hits give low values 1.04 | locus YBR231C, strain swc5, hits give low values 0.98 | locus YBR279W, strain paf1, hits give low values 0.948 | locus YCL011C, strain gbp2, hits give low values 0.923 | locus YCL016C, strain dcc1, hits give low values 0.944 | locus YCL029C, strain bik1, hits give low values 0.962 | locus YCL061C, strain MRC1, hits give low values 0.96 | locus YCL069W, strain vba3, hits give low values 0.955 | locus YCR088W, strain abp1, hits give low values 1.01 | locus YDL005C, strain med2, hits give low values 1 | locus YDL035C, strain GPR1, hits give low values 0.969 | locus YDL040C, strain nat1, hits give low values 0.995 | locus YDL074C, strain BRE1, hits give low values 1.02 | locus YDL101C, strain DUN1, hits give low values 1.02 | locus YDL134C, strain PPH21, hits give low values 1.03 | locus YDL185W, strain tfp1, hits give low values 1.01 | locus YDL192W, strain arf1, hits give low values 1.01 | locus YDR001C, strain nth1, hits give low values 1.02 | locus YDR069C, strain doa4, hits give low values 0.985 | locus YDR101C, strain arx1, hits give low values 0.988 | locus YDR150W, strain NUM1, hits give low values 1.06 | locus YDR159W, strain sac3, hits give low values 0.977 | locus YDR162C, strain NBP2, hits give low values 1.02 | locus YDR195W, strain ref2 1.1 | locus YDR297W, strain sur2, hits give low values 0.963 | locus YDR318W, strain mcm21, hits give low values 0.994 | locus YDR334W, strain swr1, hits give low values 1.04 | locus YDR335W, strain msn5, hits give low values 0.941 | locus YDR388W, hits give low values 1.01 | locus YDR502C, strain sam2, hits give low values 1 | locus YEL003W, strain gim4, hits give low values 0.97 | locus YEL037C, strain rad23, hits give low values 1.01 | locus YEL061C, strain CIN8 (second series), hits give low values 0.983 | locus YEL061C, strain CIN8, hits give low values 1.04 | locus YER015W, strain faa2, hits give low values 0.933 | locus YER016W, strain bim1, hits give low values 1.02 | locus YER110C, hits give low values 1.01 | locus YER111C, strain swi4, hits give low values 1.01 | locus YER155C, strain BEM2 (second series), hits give low values 0.874 | locus YER155C, strain BEM2, hits give low values 1.05 | locus YER167W, strain BCK2, hits give low values 1.04 | locus YFR010W, strain ubp6, hits give low values 0.99 | locus YGL078C, strain dbp3, hits give low values 0.94 | locus YGL086W, strain mad1, hits give low values 1.01 | locus YGL167C, strain pmr1, hits give low values 1.02 | locus YGL173C, strain kem1, hits give low values 0.999 | locus YGL227W, strain vid30, hits give low values 1.02 | locus YGL248W, strain PDE1, hits give low values 1.03 | locus YGR078C, strain PAC10, hits give low values 1.01 | locus YGR135W, strain pre9, hits give low values 0.985 | locus YGR229C, strain SMI1, hits give low values 0.984 | locus YGR252W, strain gcn5, hits give low values 0.935 | locus YHR013C, strain ard1, hits give low values 0.965 | locus YHR027C, strain rpn1, hits give low values 0.997 | locus YHR030C, strain SLT2, hits give low values 1.05 and 1.01 | locus YHR079C, strain IRE1 (second series), hits give low values 1 | locus YHR079C, strain IRE1, hits give low values 1.02 | locus YHR094C, strain hxt1, hits give low values 1.02 | locus YHR129C, strain ARP1, hits give low values 1.06 | locus YHR200W, strain rpn10, hits give low values 0.999 | locus YIL066C, strain RNR3, hits give low values 1.03 | locus YIL073C, strain SPO22, hits give low values 0.994 | locus YIL125W, strain kgd1, hits give low values 1.03 | locus YIR030C, strain dcg1, hits give low values 1.01 | locus YJL092W, strain hpr5, hits give low values 1.01 | locus YJL095W, strain BCK1, hits give low values 1.04 and 1.01 | locus YJL115W, strain asf1, hits give low values 1.04 | locus YJL129C, strain trk1, hits give low values 0.921 | locus YJL134W, strain LCB3, hits give low values 1.03 | locus YJL154C, strain vps35, hits give low values 1.02 | locus YJL168C, strain set2, hits give low values 1.02 | locus YJL187C, strain SWE1 (second series), hits give low values 1 | locus YJR043C, strain POL32, hits give low values 0.969 | locus YJR066W, strain TOR1, hits give low values 0.96
